A selection: hits, their analogues and other compounds. The true share with any hit is near 1.7%.
HTR5A inv ctr: HTR5A inverse agonism, opioid heterodimer counter-screen; AID 504634; 0.083% of 340,000 active; inhibition, % at 9.3 µM; HTR5A cell line, luminescence; P47898; in the data active = inhibition mostly above about 23%, no sharp cut-off; inactive = mostly below about 18%;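 also: 0% = cells with DMSO and 100% = no-cell wells with DMSO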
HTR5A ag ctr: counter-screen for OPRM1-OPRD1 agonists: human HTR5A agonism | P47898 | AID 504692 | activation, % at 9.3 µM | HTR5A agonist assay, luminescence, cell-based | 0.61% of 340,000 active; in the data active = activation mostly above about 9.5%, no sharp cut-off; inactive = mostly below about 7.6%;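 also: 0% = cells with vehicle only and 100% = reference agonist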
V-ATPase pH: regulators of yeast V-ATPase proton transport; S. cerevisiae, pHLuorin cytosolic pH fluorescence; response, % at 10 µM; AID 504577; 0.37% of 350,000 active; in the data active = response mostly above about 7.3%, no sharp cut-off; inactive = mostly below about 5.4%; also: actives read high
MIN6 prolif: induces beta-cell replication in MIN6 cells; proliferation, % at 10 µM; MIN6 cells proliferation, ATPlite luminescence, 48 h; cells starved in 0.2% serum; 100% = growth in 10% serum; AID 2380; 0.29% of 330,000 active;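 active = compounds whose signal lies at least 3.5 SD above the mean of all wells on their plate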;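 also: 0% = DMSO-treated cells in low-serum medium and 100% = 10% serum control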
MOR-DOR ag: agonists of human mu-delta opioid receptor heterodimerization. activation, % at 9.3 µM. AID 504326. cells, OPRM1-OPRD1 heterodimerization, luminescence. P35372+P41143. 0.3% of 340,000 active; in the data active = activation above about 18%;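 also: 0% = vehicle-treated cells and 100% = reference agonist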
Target sequence (P35372 whole entry, looked up): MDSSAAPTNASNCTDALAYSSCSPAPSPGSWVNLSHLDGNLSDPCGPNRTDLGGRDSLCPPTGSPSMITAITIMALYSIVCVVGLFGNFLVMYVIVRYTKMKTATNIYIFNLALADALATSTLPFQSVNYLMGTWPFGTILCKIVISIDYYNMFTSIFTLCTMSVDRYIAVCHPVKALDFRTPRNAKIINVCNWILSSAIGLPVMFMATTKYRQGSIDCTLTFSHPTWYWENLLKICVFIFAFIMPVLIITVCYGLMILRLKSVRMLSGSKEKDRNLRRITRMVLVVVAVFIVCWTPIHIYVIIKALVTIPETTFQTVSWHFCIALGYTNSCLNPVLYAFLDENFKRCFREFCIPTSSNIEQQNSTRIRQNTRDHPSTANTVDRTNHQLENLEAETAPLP
Target sequence (P41143 whole entry, looked up): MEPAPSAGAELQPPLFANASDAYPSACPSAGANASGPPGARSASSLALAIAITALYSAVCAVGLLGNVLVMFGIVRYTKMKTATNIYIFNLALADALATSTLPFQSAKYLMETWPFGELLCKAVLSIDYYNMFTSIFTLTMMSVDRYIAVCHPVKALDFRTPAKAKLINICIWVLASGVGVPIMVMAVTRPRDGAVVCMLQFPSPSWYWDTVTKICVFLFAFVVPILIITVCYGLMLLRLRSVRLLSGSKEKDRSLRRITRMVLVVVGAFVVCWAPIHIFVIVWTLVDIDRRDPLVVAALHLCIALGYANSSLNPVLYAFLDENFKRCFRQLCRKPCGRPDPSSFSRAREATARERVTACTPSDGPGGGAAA
OPRM1-OPRD1 inv: inverse agonist of human OPRM1-OPRD1 heterodimerization; cell-based MOR-DOR heterodimer luminescence, inverse agonism; inhibition, % at 9.3 µM; 0.21% of 340,000 active; AID 504357; in the data active = inhibition above about 22%, passing the limit was not always enough;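 also: 0% = cells with DMSO and 100% = wells without cells with DMSO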
* = called active by the depositor; . = no result given.

SMILES	HTR5A inv ctr	HTR5A ag ctr	V-ATPase pH	MIN6 prolif	MOR-DOR ag	OPRM1-OPRD1 inv
CC(=O)N[C@@H](Cc1c[nH]c2ccccc12)C(=O)NC1CC1	18	-5	-2	-2	-3	13
CCCC(C)NC(=O)Cc1ccccc1 (stereo not drawn)	-13	4	2	0	-4	19
Cc1ccc(NC(=O)CSc2nc(=O)cc(N)n2-c2ccccc2)cc1	23	-2	0	-2	0	-2
COc1ccc(NC(=O)Nc2cccc(C(F)(F)F)c2)cn1	-35	13*	0	0	5	-24
CC(=O)c1sc(NC(=O)CS(=O)(=O)c2ccccc2)nc1-c1ccccc1	6	5	18*	-1	-1	9
Cc1nc2c(C(=O)N3CCOCC3)cnn2c(C)c1Cc1ccc(Cl)cc1	-18	12*	5	-1	4	-20
O=C(NCCc1ccncc1)Nc1ccccc1	-5	13*	-4	-3	-3	13
CC(=O)Oc1ccc(N(C(C)=O)S(=O)(=O)c2ccc(Cl)cc2)c2ccccc12	0	2	18*	-4	6	-33
CC1CCN(C(=O)CN2C(=O)NC3(CCC(C)CC3)C2=O)CC1 (stereo not drawn)	-6	2	3	7	0	-1
COc1ccc(C2CCCN2C(=S)Nc2cccc(Cl)c2C)cc1OC (stereo not drawn)	-19	7	-4	-3	0	-2
CCOc1ccc(S(=O)(=O)N2CCOCC2)cc1NC(=O)CN1C(=O)NC2(CCCCC2)C1=O	3	-1	12	-5	0	-1
Cc1c(C(=O)NC2CCCC2)oc2ccccc12	-10	4	5	5	-3	13
CCOc1cc(N2CCOCC2)c(OCC)cc1NC(=O)CN1CCC(Cc2ccccc2)CC1	-32	12*	5	-6	0	2
COCC(C)n1c(C)cc(C(=O)COC(=O)c2c(C)nn(-c3ccccc3)c2C)c1C (stereo not drawn)	-23	10*	-1	1	3	-15
Cc1ccc(-c2noc(CCC(=O)NCc3ccccc3CN3CCOCC3)n2)cc1	15	14*	-2	0	2	-8
Cc1ccc(NC(=O)c2ccc3ccccc3n2)nc1	-51	14*	6	-4	-1	5
CC(C)(C)OC(=O)NCc1ccc(NC(=O)c2nc[nH]c2C(=O)N[C@@H](Cc2ccccc2)C(=O)OCc2ccccc2)cc1	-105	25*	1	-8	41*	-228
O=[N+]([O-])c1cc2no[n+]([O-])c2cc1N1CCCCC1	-2	1	42*	.	11	-50
CC1=C(SCc2ccccc2)C(=O)c2ccccc2C1=O	-5	1	1	.	15	-75
CC(=O)Oc1ccc2c(c1)c(C(C)=O)c(C)n2C	-7	2	18*	1	-1	5
COc1ccc(S(=O)(=O)Cc2ccc(C(=O)NC3CCCCC3)o2)cc1	-6	2	-2	-2	0	1
COc1ccc(-c2nnc3ccc(SCC(=O)N4CCCC4)nn23)cc1	2	-1	6	-2	-1	8
CCCNC(=O)c1cc(S(=O)(=O)N2CCCCC2)c[nH]1	-9	3	1	2	-2	10
Cc1ccc(S(=O)(=O)CCC(=O)N(C)C2CCCCC2)cc1	2	-1	-3	0	-2	12
COCCC(=O)Nc1ccc2c(c1)CN(C(=O)c1ccc(CSC)o1)CC2	-41	11*	-2	-1	-2	10
SMILES	HTR5A inv ctr	HTR5A ag ctr	V-ATPase pH	MIN6 prolif	MOR-DOR ag	OPRM1-OPRD1 inv
O=[N+]([O-])c1ccc2[nH]c(=S)sc2c1	18	-5	1	.	-2	9
Cn1/c(=N/N=C/c2ccccn2)sc2ccccc21	.	.	4	-1	.	.
COc1ccc(-c2cn(-c3ccc(C)c(C)c3)c(=S)[nH]2)cc1OC	-8	2	-2	-4	-1	4
CCn1c(=O)cc(SCC(=O)N2CCN(Cc3ccc4c(c3)OCO4)CC2)c2ccccc21	-4	-1	2	-1	3	-17
COc1cccc(-c2cc(C(=O)Nc3ccncc3)c3ccccc3n2)c1	-29	14*	2	-4	15	-82
COC(=O)CN(c1nc(C)c(Br)c(OC)n1)S(=O)(=O)c1ccccc1	-35	-4	6	-2	-1	7
COc1ccccc1C(=O)OCC(=O)NC1CCCC1	9	-2	259*	-1	-3	12
CCC(CC)NC(=O)c1nn(Cc2ccccc2)c(=O)c2ccccc12	-26	9.8*	2	-1	5	-35
Cn1c(=O)c2c(nc(NCc3ccco3)n2C/C=C/c2ccccc2)n(C)c1=O	-39	11*	1	-6	8	-41
CCCOc1ccc(NC(=O)c2c(-c3ccccc3)noc2C)cc1	-17	6	4	-1	3	-15
Cc1cc(C)cc(N=Cc2ccc([N+](=O)[O-])s2)c1	-6	6	112*	-7	4	-22
Cn1c(=O)c2cc(S(=O)(=O)NC(Cc3ccccc3)C(=O)NCc3ccco3)ccc2n(C)c1=O (stereo not drawn)	-25	9	6	-1	0	-2
O=C(NNC(=O)c1cccc2ccccc12)c1ccc(-c2ccccc2)cc1	-52	13*	-2	-2	6	-33
Cc1ccc(S(=O)(=O)N2CCN(C(=O)c3cc(S(=O)(=O)N4CCOCC4)ccc3Cl)CC2)c(C)c1	-18	13*	0	.	-2	7
CCOC(=O)c1c(-c2ccc(C)o2)csc1NC(=O)COC(=O)c1cccs1	10	11*	2	-4	-1	6
COc1ccc(CC2(CO)CCN(Cc3cccc(OC)c3OC)CC2)cc1	13	-5	15*	-1	0	1
COC(=O)C(O)(NC(=O)NC(C)=O)C(F)(F)F (stereo not drawn)	-19	3	14*	0	-3	14
O=C(CNC(=O)c1ccco1)NCC(=O)OCC(=O)c1ccc(Cl)c([N+](=O)[O-])c1	43*	-10	-3	-3	-18	94*
C=CCNC(=S)N1CCN(Cc2ccccc2)CC1	3	-1	4	-3	-1	6
COc1cc(N2CCC(O)CC2)ccc1Nc1nnc(Cl)c(Nc2ccccc2S(C)(=O)=O)n1	26*	-9	-7	.	-1	6
O=C(CSc1nnc(NC(=O)c2c(F)cccc2F)s1)NCc1ccc(F)cc1	-24	9	3	-4	-2	10
CN1CCN(c2ccc(NC(=O)c3ccc(Br)o3)cc2)CC1	3	0	0	-1	1	-4
CC(C)(C)OC(=O)NCc1ccc(CNC(=O)c2[nH]cnc2C(=O)N[C@@H](Cc2ccccc2)C(=O)OCc2ccccc2)cc1	-8	9	1	-9	6	-32
Cc1ccc(S(=O)(=O)NCCNS(=O)(=O)c2ccc(C)cc2)cc1	-13	4	338*	1	-3	13
O=C(CNC(=O)c1ccco1)OCC(=O)c1ccc([N+](=O)[O-])cc1	6	-2	1	0	-2	11
CCCCN1C(=O)C(CC(=O)NC(c2ccccc2)c2ccccc2)CC(C(=O)N(C(C)C)C(C)C)=C1C (stereo not drawn)	.	.	-1	.	.	.
Cc1cc(-n2c(C)cc(C(=O)CSc3ncnc4ccccc34)c2C)no1	-19	16*	-3	-5	7	-41
COc1ccc(CNC(=O)COC(=O)CCOc2ccccc2)cc1	-7	3	1	0	-1	5

Bioassay records (PubChem)
